# Results published in PubChem BioAssay (NCATS).
# Inconclusive results are not listed. Where a call stands in place of a potency, no number is given. The source made the active and inactive calls. The call rests on the fitted dose curve; in most records, active means well fitted curve in the direction sought with a large enough effect; inconclusive means small, poorly fitted or top-dose-only effect, or another doubt; inactive means no such curve, though single readings can be large; an effect the other way counts as inactive or inconclusive.
# What was measured:
# [1] = target: Glutathione peroxidase 1 (Homo sapiens) (UniProt P07203); assay: Primary qHTS Assay for Inhibitors of Recombinant Selenoprotein Glutathione Peroxidase 1 (GPX1) (AID 1845191); further: nearly all actives have a fitted effect of over 65% in size; further: potency means the concentration at half of the fitted maximal effect
# Summary of the method: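 NADPH consumption tracked by fluorescence at 340/450 nm between t=0 and t=15 min, room temperature. Final mix: 10 nM GPX1, 100 nM glutathione reductase, 1 mM GSH, 0.5 mM NADPH, 0.5 mM cumene hydroperoxide, 0.01% BSA; 30 min compound–enzyme preincubation.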
# [2] = Quantitative High-Throughput drug screen in 47 multiple myeloma cell lines against the NCATS MIPE library collection: Delta47_JCRB cell viability assay (AID 1918925; further: nearly all actives have a fitted effect of over 45% in size; further: potency means the concentration at half of the fitted maximal effect)
# Summary of the method: (§1)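 CellTiter-Glo ATP luminescence gave viability after 48 h compound treatment at 37C of 500 multiple myeloma cells per well. Normalisation used DMSO-only wells as 100% and media-only wells as 0% viability; primary qHTS of approved and investigational drugs.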
# [3] = Quantitative High-Throughput drug screen in 47 multiple myeloma cell lines against the NCATS MIPE library collection: EJM_DSMZ cell viability assay (AID 1918926; further: nearly all actives have a fitted effect of over 30% in size; further: potency means the concentration at half of the fitted maximal effect)
# Summary of the method: as §1
# [4] = Quantitative High-Throughput drug screen in 47 multiple myeloma cell lines against the NCATS MIPE library collection: AMO1_DSMZ cell viability assay (AID 1918927; further: nearly all actives have a fitted effect of over 30% in size; further: potency means the concentration at half of the fitted maximal effect)
# Summary of the method: as §1
# [5] = Primary fluorescence-based thiol-reactive (MSTI) qHTS assay for identification of artifact compounds. (AID 1845221);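 further: series mostly up to about 54 µM; thiol-reactive compounds lower the probe fluorescence signal; nearly all actives have a fitted effect of over 65% in size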
# Summary of the method: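 First, 4 uM MSTI in 2% DMSO/PBS pH 7.4 was dispensed; next, compounds were added; then plates sat 1 h at room temperature without light. Finally, emission at 598 nm was recorded.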
# [6] = system: Nanoluciferase (engineered Oplophorus gracilirostris luciferase); assay: Primary Nanoluciferase (NLuc) qHTS assay for identification of artifact compounds. (AID 1845222); further: series mostly up to about 54 µM
# Summary of the method: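 Luminescence from secreted NLuc (filtered, 1:55-diluted S16 cell medium) read 5 min after Nano-Glo substrate; compounds preincubated 15 min, RT. Hill fits of inhibition normalized to DMSO and no-enzyme.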
# [7] = Primary redox qHTS assay for identification of artifact compounds. (AID 1845223)
# Summary of the method: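 Redox-cycling detection via DTT (250 uM final) oxidation coupled to Amplex Red (25 uM)/HRP (250 mU/mL) in HBSS. 15 min preincubation plus 30 min after DTT, room temperature. Ex/Em 525/598 nm; 4-parameter Hill fit against DMSO and 10 uM DA3003.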
# [8] = target: Phospholipid hydroperoxide glutathione peroxidase GPX4 (Homo sapiens) (UniProt P36969); assay: Primary qHTS Assay for Inhibitors of Recombinant Selenoprotein Glutathione Peroxidase 4 (GPX4) (AID 1845192); further: nearly all actives have a fitted effect of over 65% in size; further: potency means the concentration at half of the fitted maximal effect
# Summary of the method: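 NADPH consumption followed by fluorescence at 340/450 nm, t=0 and after 15 min at room temperature. Reaction started with cumene hydroperoxide (0.5 mM final) after 30 min compound–GPX4 preincubation; final 200 nM GPX4, 100 nM GR, 1 mM GSH, 0.5 mM NADPH.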
# [9] = Quantitative High-Throughput drug screen in 47 multiple myeloma cell lines against the NCATS MIPE library collection: FR4_PLB cell viability assay (AID 1918924; further: nearly all actives have a fitted effect of over 35% in size; further: potency means the concentration at half of the fitted maximal effect)
# Summary of the method: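 Myeloma cells (500 per well) were exposed to MIPE 4.0 compounds by pin transfer and incubated 48 hours at 37C, 5% CO2. Viability was read as ATP by CellTiter-Glo luminescence, normalised to DMSO (100%) and media-only (0%) wells.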
# [10] = target: Luciferin 4-monooxygenase (Photinus pyralis) (UniProt P08659); assay: Primary firefly luciferase (FLuc) qHTS assay for identification of artifact compounds. (AID 1845220); further: nearly all actives have a fitted effect of over 60% in size; further: potency means the concentration at half of the fitted maximal effect
# Summary of the method: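 Compounds sat 15 min at room temperature with 10 uM luciferin and 10 uM ATP (pH 7.6 Tris acetate). Firefly luciferase (10 nM final) was then added, and luminescence was read 5 min later. Data normalized to no-enzyme and DMSO controls were Hill-fitted.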
# Sequence of Glutathione peroxidase 1 (Homo sapiens) (P07203 whole entry, looked up): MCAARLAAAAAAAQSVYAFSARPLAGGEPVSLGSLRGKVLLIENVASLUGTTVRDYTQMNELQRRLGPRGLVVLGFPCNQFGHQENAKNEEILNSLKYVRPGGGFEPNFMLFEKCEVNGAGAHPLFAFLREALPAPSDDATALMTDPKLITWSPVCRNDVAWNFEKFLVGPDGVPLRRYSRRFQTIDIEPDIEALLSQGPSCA
# Sequence of Phospholipid hydroperoxide glutathione peroxidase GPX4 (Homo sapiens) (P36969 whole entry, looked up): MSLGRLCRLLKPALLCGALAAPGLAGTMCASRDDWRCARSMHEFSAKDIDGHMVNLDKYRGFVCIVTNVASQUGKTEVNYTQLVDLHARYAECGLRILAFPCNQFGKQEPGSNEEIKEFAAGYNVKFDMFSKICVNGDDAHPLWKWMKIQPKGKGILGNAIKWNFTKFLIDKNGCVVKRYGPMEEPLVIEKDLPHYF
structure (smiles),measurement,setting,value
N[C@H](CSC(c1ccccc1)(c1ccccc1)c1ccccc1)C(=O)O,Potency,[1],inactive
same,Potency,[2],7.43 µM (active)
same,Potency,[3],18.7 µM (active)
same,Potency,[4],23.5 µM (active)
COc1ccc(C2CC(c3ccccc3)=NN2c2ccc(S(N)(=O)=O)cc2)cc1 (centres undefined),Potency,[5],inactive
same,Potency,[6],inactive
same,outcome,[7],inactive
same,Potency,[4],11.8 µM (active)
O=C(O)c1cc(O)c2c(c1)C(=O)c1cccc(O)c1C2=O,Potency,[8],inactive
NS(=O)(=O)c1ccc(NC2=CC(=O)c3ccccc3C2=O)cc1,Potency,[8],inactive
same,Potency,[2],18.7 µM (active)
same,Potency,[3],inactive
same,Potency,[4],0.59 µM (active)
O=C(O)c1ccc(-c2c[nH]c3ncc(-c4ccccc4)cc23)cc1C1CCCC1,Potency,[1],inactive
same,Potency,[3],inactive
same,Potency,[4],2.96 µM (active)
CC(C)=CC[C@@H](O)C1=CC(=O)c2c(O)ccc(O)c2C1=O,Potency,[8],16.1 µM (active)
same,Potency,[9],0.662 µM (active)
same,Potency,[2],8.33 µM (active)
same,Potency,[3],0.418 µM (active)
same,Potency,[4],4.18 µM (active)
O=C(O)c1c(Cl)c(Cl)c(Cl)c(Cl)c1-c1c2cc(I)c(=O)c(I)c-2oc2c(I)c(O)c(I)cc12,Potency,[1],inactive
same,Potency,[2],14.8 µM (active)
same,Potency,[4],13.2 µM (active)
C[C@]12CC[C@@H]3c4ccc(O)cc4C[C@@H](CCCCCCCCCS(=O)CCCC(F)(F)C(F)(F)F)[C@H]3[C@H]1CC[C@H]2O (some centres undefined),Potency,[1],inactive
same,Potency,[8],inactive
same,Potency,[4],inactive
COc1ccc(C2Sc3ccccc3N(CCN(C)C)C(=O)C2OC(C)=O)cc1 (centres undefined),Potency,[8],inactive
same,Potency,[10],inactive
same,Potency,[5],inactive
same,outcome,[7],inactive
same,Potency,[9],inactive
same,Potency,[2],inactive
CC(C)(C)OC(=O)N[C@H]1CCCCCC=C[C@@H]2C[C@@]2(C(=O)NS(=O)(=O)C2CC2)NC(=O)[C@@H]2C[C@@H](OC(=O)N3Cc4cccc(F)c4C3)CN2C1=O,Potency,[10],inactive
same,Potency,[5],inactive
same,Potency,[6],inactive
same,Potency,[9],inactive
same,Potency,[2],inactive
same,Potency,[3],inactive
same,Potency,[4],inactive
COc1ccc2cc(-c3nc(-c4ccc(S(C)=O)cc4)[nH]c3-c3ccncc3)ccc2c1 (centres undefined),Potency,[1],inactive
same,Potency,[10],inactive
same,Potency,[5],inactive
same,Potency,[6],inactive
same,outcome,[7],inactive
same,Potency,[2],16.6 µM (active)
C=C1C(=O)OC(CCCCCCCC)C1C(=O)O (centres undefined),Potency,[8],inactive
same,Potency,[2],14.8 µM (active)
same,Potency,[4],inactive
CCS(=O)(=O)N1CC(CC#N)(n2cc(-c3ncnc4[nH]ccc34)cn2)C1,Potency,[8],16.1 µM (active)
same,Potency,[10],inactive
same,Potency,[5],inactive
same,outcome,[7],inactive
same,Potency,[9],16.6 µM (active)
same,Potency,[4],3.72 µM (active)
COc1cc2nc(-c3ccc(N4CCN(C)CC4)cc3)nc(NCCN3CCOCC3)c2cc1OC,Potency,[1],inactive
same,Potency,[10],inactive
same,Potency,[5],inactive
same,Potency,[6],inactive
same,Potency,[9],0.0296 µM (active)
same,Potency,[2],0.148 µM (active)
same,Potency,[3],0.0264 µM (active)
same,Potency,[4],0.148 µM (active)
CCCCCNC(=O)N1CCC(CN(Cc2ccc(Cl)cc2)Cc2ccc([N+](=O)[O-])s2)C1 (centres undefined),Potency,[1],2.05 µM (active)
same,Potency,[8],inactive
same,Potency,[4],18.7 µM (active)
O=C(NOCC(O)CO)c1cc(Br)c(F)c(F)c1Nc1ccc(I)cc1F (centres undefined),Potency,[1],inactive
same,Potency,[9],inactive
same,Potency,[3],inactive
NC(=O)c1cccc2[nH]c(-c3ccc([C@H]4CCCN4)cc3F)nc12,Potency,[5],inactive
same,outcome,[7],inactive
same,Potency,[9],inactive
same,Potency,[3],inactive
CN(C)C1CCN(C(=O)c2ccc(NC(=O)Nc3nc(N4CCOCC4)nc(N4CCOCC4)n3)cc2)CC1,Potency,[8],inactive
same,Potency,[10],inactive
same,Potency,[5],inactive
same,outcome,[7],inactive
same,Potency,[3],0.166 µM (active)
same,Potency,[4],1.18 µM (active)
NC(=O)c1ccc2nc(-c3ccc(Oc4ccc(Cl)cc4)cc3)[nH]c2c1,Potency,[10],3.38 µM (active)
same,Potency,[5],inactive
same,Potency,[6],inactive
same,outcome,[7],inactive
same,Potency,[2],0.0264 µM (active)
same,Potency,[3],inactive
same,Potency,[4],1.48 µM (active)
CC1(C)Cc2c(sc(NC(=S)NC(=O)c3ccccc3)c2C(=O)O)CO1,Potency,[1],inactive
same,Potency,[4],inactive
CN(C)Cc1ccc(-c2nc3cccc4c3n2CCNC4=O)cc1,Potency,[1],inactive
same,Potency,[10],inactive
same,Potency,[5],inactive
same,Potency,[6],inactive
same,outcome,[7],inactive
same,Potency,[2],23.5 µM (active)
same,Potency,[3],20.9 µM (active)
same,Potency,[4],18.7 µM (active)
O=c1cc(-c2ccccc2)oc2cc(O)c(O)c(O)c12,Potency,[1],inactive
same,Potency,[3],inactive
NC(N)=Nc1nc(CSCC/C(N)=N/S(N)(=O)=O)cs1,Potency,[8],inactive
CCCCCCCCCCCC1=C(O)C(=O)C=C(O)C1=O,Potency,[1],inactive
same,Potency,[2],3.32 µM (active)
same,Potency,[4],3.32 µM (active)
COc1ccc(-c2cc(=O)c3c(O)cc(O)cc3o2)cc1O,Potency,[1],inactive
same,Potency,[2],4.69 µM (active)
same,Potency,[3],4.69 µM (active)
same,Potency,[4],5.26 µM (active)
C[C@@H](O)[C@H]1C(=O)N2C(C(=O)O)=C(S[C@@H]3CN[C@H](C(=O)N(C)C)C3)[C@H](C)[C@H]12,Potency,[8],inactive
Cc1ccc(F)c(NC(=O)Nc2ccc(-c3cccc4[nH]nc(N)c34)cc2)c1,Potency,[1],inactive
same,Potency,[2],13.2 µM (active)
same,Potency,[4],10.5 µM (active)
CN(C)c1cc(NC(=O)CNC(C)(C)C)c(O)c2c1C[C@@H]1C[C@H]3[C@H](N(C)C)C(=O)C(C(N)=O)=C(O)[C@@]3(O)C(=O)C1=C2O,Potency,[1],inactive
same,Potency,[9],inactive
same,Potency,[2],inactive
same,Potency,[3],inactive
same,Potency,[4],inactive
Cc1ccn(-c2ccc(-c3ncco3)cc2)c(=O)c1-c1ccc2nc(N)ncc2c1,Potency,[10],inactive
same,Potency,[5],inactive
same,Potency,[3],inactive
same,Potency,[4],14.8 µM (active)
